HCV inhibitor – qHTS Assay for Inhibitors of Hepatitis C Virus (HCV); Huh7.5.1 HCVcc-Cre infection, luciferase reporter, 44 h; AID 651820, 2012; actives 3.4% (n = 340,000); Potency, µM (top dose mostly 41.8 µM), inactives show top-dose activity change, negative = inhibition, actives largely listed as inhibitors; further: potency means the concentration at half of the fitted maximal effect; on the % scale 0 is the no-effect control and ±100 the full control effect
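1,000 cells/well; 4 h culture; + compound; + HCVcc-Cre (~0.5 moi); 44 h; luciferase substrate, RT 15 min; read 15 sec.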
Cycloheximide cs – Cycloheximide Counterscreen for Small Molecule Inhibitors of Shiga Toxin. cell reporter, cycloheximide protein synthesis inhibition counterscreen. max response, %. actives 12% (n = 300,000); in the data active means max response mostly above about 13%, no sharp cut-off; inactive means mostly below about 14%; further: read at 38.3 µM for the half of the compounds with a filed dose; 0% is about no effect
AMA1 RON2 block – qHTS for Inhibitors of AMA1-RON; Towards Development of Antimalarial Drug Lead: Primary Screen; Potency, µM (series often up to 58.2 µM), for the others: at the highest dose activity change, negative = inhibition, usual class: inhibitors; actives 0.2% (n = 360,000); AID 720542, 2013; AlphaScreen AMA1-biotinylated RON2 peptide binding; Plasmodium falciparum AMA1 (3D7) - RON2 peptide interaction;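 further: potency means the concentration at half of the fitted maximal effect; 0% = vehicle wells and -100% = peptide control; nearly all actives have a fitted effect of over 45% in size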
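AMA1 (3D7) with his tag at 25 nM final met compounds first, then biotinylated RON2 peptide at 25 nM; detection used donor plus acceptor beads, 10 µg/mL apiece, read by AlphaScreen after 30 min at room temperature.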
Pf growth 96h – Primary qHTS for delayed death inhibitors of the malarial parasite plastid, 96 hour incubation; P. falciparum luciferase reporter growth, 96 h; actives 6.9% (n = 320,000); Potency, µM (highest dose often 28.7 µM), for inactives: top-dose activity change, negative = inhibition, actives largely listed as inhibitors; further: potency means the concentration at half of the fitted maximal effect; on the % scale 0 is the no-effect control and ±100 the full control effect
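P. falciparum expressing integrated firefly luciferase grown in erythrocytes (2% hematocrit, 0.05% parasitemia final) with compounds for 96 hours at 37 C, 5% CO2. Growth inhibition read as loss of luminescence after adding luciferase detection reagent.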
Pf growth 48h – Primary qHTS for delayed death inhibitors of the malarial parasite plastid, 48 hour incubation; P. falciparum luciferase growth in erythrocytes, 48 h; Potency, µM (titrated, usually from 28.7 µM), for inactives: top-dose activity change, negative = inhibition, actives largely listed as inhibitors; actives 5.9% (n = 310,000); further: potency means the concentration at half of the fitted maximal effect; on the % scale 0 is the no-effect control and ±100 the full control effect
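Compounds are pin-transferred into medium, infected erythrocytes (2% hematocrit, 0.1% parasitemia final) are added, and plates sit one parasite generation at 37 C in 5% CO2. Detection reagent is then added and luminescence measured.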
Shiga toxin inh – A qHTS for Small Molecule Inhibitors of Shiga Toxin; Vero cells, Shiga toxin protein synthesis inhibition reporter; inhibition, % at 38.7 µM; actives 9.2% (n = 290,000); AID 2315, 2010; in the data active means inhibition mostly above about 28%, no sharp cut-off; inactive means mostly below about 43%; further: 0% is about no effect
An asterisk follows results filed as active; ? = inconclusive; . = no result given; ! = not active in a repeat; [ ] = another dose, or the depositor's remark. Only some compounds are listed: those with a hit (about 21% of all), similar ones and a draw of the others. Unless noted, the call rests on the fitted dose curve; in most records, active means well fitted curve in the direction sought with a large enough effect; inconclusive means small, poorly fitted or top-dose-only effect, or another doubt; inactive means no such curve, though single readings can be large; an effect the other way counts as inactive or inconclusive.

SMILES	HCV inhibitor	Cycloheximide cs	AMA1 RON2 block	Pf growth 96h	Pf growth 48h	Shiga toxin inh
CCOC(=O)/C(C#N)=C/Nc1ccccc1OC(F)(F)F	-8%	-1	-3%	44%	-2%	-3
O=C(NCCN1CCCC1)c1ccc(Cl)cc1	6%	-2	-2%	110%	17%	-8
Cc1cc(C)n2nc(-c3ccc(Cl)cc3)cc2n1	3%	43*	8%	212%	170%	100*
CCOC(=O)c1cc2c(=O)c3ccccc3oc2nc1C	3%	40*	11%	320%	206%	103*
CCO[C@H]1OC(C(=O)N2CCOCC2)=C[C@@H](C2CC2)[C@@H]1CCCO	3%	-3	22%	47%	10%	-18
CC(C)CC(c1nnnn1C1CCCCC1)N1CCN(C(=O)c2ccco2)CC1 (stereo unspecified)	2%	-3	-8%	?	?	-7
O=C1OC/C(=C(/O)c2ccc(Cl)cc2)C1=O	21%	7	-3%	-8%	12µM*	-4
O=C(Cc1ccc(S(=O)(=O)N2CCOCC2)s1)Nc1cc(C(F)(F)F)cc(C(F)(F)F)c1	11µM*	.	9%	?	?	.
CCc1ccc(-c2cc(C)no2)cc1S(=O)(=O)NCc1ccco1	-30%	30*	-3%	29%	-17%	42*
CN(C)CCCN(C(=O)CCS(=O)(=O)c1ccccc1)c1nc2cc3c(cc2s1)OCO3	?	9.9*	-19%	23%	18%	17
CC(C)CCN1NC2(CCCC(C)C2)NC1=S (stereo unspecified)	-1%	8	60%	0%	?	25
CCn1nnnc1NC(=O)c1cccc(OC)c1	-3%	32*	-9%	3%	88%	83*
CCc1nc(SCc2ccc(Cl)cc2)n[nH]1	-26%	33*	-4%	6%[5.75 µM]	72%	41*
CCCNC(=O)C1(C)CCCN(Cc2ccc(C(=O)OCC)o2)C1 (stereo unspecified)	.	.	6%	.	.	.
Cc1ccc(SCc2cc(=O)c3c(=O)n(-c4ccccc4)[nH]c3[nH]2)cc1	25%	3	?	9.3µM*	3%[5.75 µM]	-5
CCOc1cc(/C=N/NC(=O)COc2ccc(Cl)cc2)ccc1OS(=O)(=O)c1ccccc1	5µM*	6	6%	?	.	16
CCOc1ccc(Cn2nnc(C(=O)NCCc3ccccc3)c2N)cc1	1%	-2	0%	?	.	-1
C=CCN(C(=O)c1csnn1)C(C(=O)NC1CCCC1)c1ccc(F)cc1 (stereo unspecified)	-6%	-1	3%	?	-1%	27
CCOc1cccc(-c2nc3cc(C)ccc3o2)c1	-11%	31*	33%	?	231%	63
CCc1ccccc1NC(=O)CNC(=O)c1ccccc1OCc1c(C)noc1C	0%[8.37 µM]	.	-4%	-1%	-17%	.
COc1ccc(CC(=O)Nc2ccc(-c3cn4ccccc4n3)cc2)cc1OC	-26%	8	-4%	-12%	.	-3
O=C(NCCCN=C1NS(=O)(=O)c2ccccc21)c1ccc(Cl)cc1	21%	-7	15%	?	3%	-5
CC(C)CN1CCC(=O)N([C@H](COc2ccccc2)c2ccccc2)CC1	-16%	2	-6%	?	?	-5
c1ccc2sc(NC3=NCN(CC4CCCO4)CN3)nc2c1 (stereo unspecified)	-5%	36*	-2%	?	84%	32
NCCCC[C@H](NC(=O)[C@@H]1CCCN1C(=O)[C@H](CO)NC(=O)[C@H](CC(=O)O)NC(=O)CNC(=O)[C@H](CCCN=C(N)N)NC(=O)CN)C(=O)O	.	-1	.	.	.	-6
SMILES	HCV inhibitor	Cycloheximide cs	AMA1 RON2 block	Pf growth 96h	Pf growth 48h	Shiga toxin inh
Cn1c(SCC(=O)Nc2ccc3c(c2)OCCO3)nnc1C(F)(F)F	7%	.	-5%	15%	18%	.
O=C(c1cc(COc2c(F)cccc2F)on1)N1CCC(c2ccccc2Cl)C1 (stereo unspecified)	3%	51*	-2%	20%	-19%	82*
O=C(/C=C/c1ccc(Cl)cc1)NC(=S)Nc1ccc(NC(=O)c2ccco2)cc1	?	-6	8%[2.32 µM]	15µM*	-14%	-13
Cc1cc(C)n2nc(C(=O)OCC(=O)N(C)C3CCS(=O)(=O)C3)nc2n1 (stereo unspecified)	-7%	.	-1%	-9%	-10%	.
Cc1ccc(C2=NS(=O)(=O)N(C)C(C(=O)Nc3ccc(F)cc3F)=C2)cc1	?	10	-9%	19%	33%	16*
COc1cc(OC)c(NC(=O)CS(=O)(=O)Cc2nc(-c3ccc(C)cc3)oc2C)cc1Cl	?	3	-7%	8.3µM*	.	46
Cc1c(C)n(C)c2ccc(C(=O)NCCCN3CCN(c4ccccc4F)CC3)cc12	?	-4	-27%	-20%	10µM*	-5
CC(/C=N/N1CCN(c2ccccc2)CC1)=C\c1ccccc1	17%	-1	-8%	88%	56%	-11
O=C(OCC(=O)N1CCN(C(=O)c2ccco2)CC1)c1cc(-c2ccc(Cl)c(Cl)c2Cl)nc2ccccc12	?	-1	-9%	?	.	-6
CCN1CCc2c(OCC(=O)Nc3cccc(C)c3)cccc2C1=O	?	-6	-4%	?	-16%	14
O=C(Nc1cc(=O)c2ccccc2o1)N1CCOCC1	3%	-2	-18%	7%	?	2
CN(CC(=O)NCc1ccc(F)cc1)CC(=O)Nc1ccc(Cl)c(C(F)(F)F)c1	?	2	80%	-7%	8%	-6
COc1ccc(C(=O)NCCCn2nc(C)cc2C)cc1S(=O)(=O)N1CCOCC1	16%	.	6%	-4%	-19%	.
CCC(=O)OCCCCCCOc1ccc(C(=O)O)cc1	2%	1	8%	30%	-9%	-5
Cn1c(-c2ccc3c(c2)OCO3)cnc1NCc1ccccc1	?	39*	?	34%	15%	56
O=C(NCC1COc2ccccc2O1)c1ccc(NC(=O)C(c2ccccc2)c2ccccc2)cc1 (stereo unspecified)	?	-5	0%	?	9.3µM*	-6
CCOc1ccc(NS(=O)(=O)c2ccc(C(=O)NCc3ccncc3)cc2)cc1	7.1µM*	.	0%	-4%	?	.
Cc1ccc(S(=O)(=O)N2CCN(C(=O)c3cc4c(C)nn(-c5ccccc5C)c4s3)CC2)cc1	?	-4	-8%	3.3µM*	4.7µM*	-12
O=S(=O)(c1ccc(F)cc1)N1CCN(c2nc(-c3cccc(Br)c3)nc3ccccc23)CC1	.	4	.	.	.	24
N#CC12CCCCC1CC1CCCCC1(C#N)N2Cc1ccccn1 (stereo unspecified)	28%	5	7%	9.3µM*	?	21
CCc1nc(Nc2ccc(N3CCN(C(C)=O)CC3)cc2)c2oc3ccccc3c2n1	-21%	18*	-12%	32%	10µM*	-4

High-throughput results deposited in PubChem BioAssay by National Center for Advancing Translational Sciences (NCATS).
